Screening results (PubChem BioAssay)
HT1080 IDH1KD tx: qHTS for induction of synthetic lethality in tumor cells producing 2HG: qHTS for the HT-1080-IDH1KD cell line; AID 686971, 2013; hit rate 2% among 360,000; Potency, µM (highest dose often 46.1 µM), without a hit: at the highest dose activity, negative = toxicity, actives largely listed as cytotoxic; HT-1080 IDH1 knockdown viability, ATP luminescence, 48 h;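 further: 0% = DMSO wells and -100% = cell-free medium wells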
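CellTiter-Glo luminescence after 48 h compound exposure at 37 degrees C of IDH1-knockdown HT-1080 cells in 5% FBS RPMI. %Activity scaled between DMSO wells and cell-free media wells, with curves fitted and assigned curve classes.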
HT1080NT lethal: qHTS for induction of synthetic lethality in tumor cells producing 2HG: qHTS for the HT-1080-NT fibrosarcoma cell line; Potency, µM (series often up to 46.1 µM), without a hit: at the highest dose activity, negative = less viability, most hits filed as cytotoxic; HT-1080-NT fibrosarcoma viability, CellTiter-Glo ATP luminescence, 48 h; hit rate 1.6% among 360,000; AID 686970, 2013;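 further: NT is the 2HG producing partner of a matched IDH1 knockdown line; 0% = DMSO-treated cells and -100% = media-only wells without cells; nearly all actives have a fitted effect of over 55% in size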
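A 48-hour cytotoxicity screen used HT-1080-NT cells plated 2 hours before compound delivery. ATP-based CellTiter-Glo luminescence measured viability, normalized to DMSO and no-cell controls.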
KB-V1 cytotox: qHTS assay for MDR1-selective chemotherapeutics: Primary screen using the drug-selected MDR subline cells KB-V1; KB-V1 MDR cells viability, CellTiter-Glo, 72 h; Potency, µM (top dose mostly 46.1 µM), actives largely listed as cytotoxic; hit rate 3.4% among 400,000; AID 1347076, 2019; further: nearly all actives have a fitted effect of over 60% in size
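Cytotoxicity via CellTiter-Glo luminescence after 72 h compound exposure at 37 degrees C. Cells: drug-selected KB-V1 line, DMEM phenol-red free plus 10% FBS. Compounds tested at multiple concentrations; normalized data fitted to concentration-effect curves.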
DT40 TDP1 CPT: qHTS for Inhibitors of human tyrosyl-DNA phosphodiesterase 1 (TDP1): qHTS in cells in presence of CPT | chicken DT40 Tdp1-/-;hTDP1 cells + 20 nM CPT, ATP luminescence, 48 h | Potency, µM (series often up to 46.2 µM), inactives show top-dose activity change, negative = growth inhibition, most hits filed as inhibitors | hit rate 12% among 420,000; further: nearly all actives have a fitted effect of over 55% in size
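Chicken DT40 Tdp1-/- cells complemented with human TDP1, 400 cells/well, exposed to compounds plus 20 nM camptothecin for at least 48 h at 37 C; viability read as ATP content by CellTiter-Glo luminescence.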
DT40 TDP1 no CPT: qHTS for Inhibitors of human tyrosyl-DNA phosphodiesterase 1 (TDP1): qHTS in cells in absence of CPT; DT40 Tdp1-/- hTDP1 cells, no CPT, ATP luminescence, 48 h; AID 686978, 2013; hit rate 15% among 420,000; Potency, µM (highest dose often 46.2 µM), for inactives: top-dose activity change, negative = growth inhibition, usual class: inhibitors; further: nearly all actives have a fitted effect of over 55% in size
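Seeded 400 DT40-hTDP1 cells/well (vehicle DMSO, no 20 nM CPT); pinned compounds; ≥48 hr at 37 °C; CellTiter-Glo luminescence as viability measure.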
KB-3-1 cytotox: qHTS assay for MDR1-selective chemotherapeutics: Primary screen using the parental adenocarcinoma cell KB-3-1 | KB-3-1 viability, CellTiter-Glo ATP luminescence, 72 h | Potency, µM (highest dose often 46.1 µM), most hits filed as cytotoxic | hit rate 1.4% among 400,000; further: nearly all actives have a fitted effect of over 60% in size
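Screening of KB-3-1 cells (DMEM, 10% FBS, phenol-red free) ran from lowest to highest compound concentration; after 72 h at 37 °C viability was read luminescently and curves fitted.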
Numbers without * were called inactive; i = inactive; ? = inconclusive; . = no result shown. Sampled rows, rich in hits. Any-hit rate of the full collection: about 19%. The call rests on the fitted dose curve; in most records, active means well fitted curve in the direction sought with a large enough effect; inconclusive means small, poorly fitted or top-dose-only effect, or another doubt; inactive means no such curve, though single readings can be large; an effect the other way counts as inactive or inconclusive. Unless noted, on the % scale 0 is the no-effect control and ±100 the full control effect; potency means the concentration at half of the fitted maximal effect.

SMILES	HT1080 IDH1KD tx	HT1080NT lethal	KB-V1 cytotox	DT40 TDP1 CPT	DT40 TDP1 no CPT	KB-3-1 cytotox
CCC(=O)Nc1nnc(-c2ccc(OC)cc2)o1	-4%	1%	i	-15%	-17%	i
OC[C@@H]1CN(Cc2ccc(-c3ccccc3)cc2)C[C@H](n2cnc3c(NCc4ccc(F)cc4)ncnc32)O1	?	18µM*	?	4.1µM*	3.7µM*	?
COc1ccc(-c2c3c(=O)n(C)c(=O)n(C)c3c3c(-c4cccc(C)c4)nc4ccccc4n23)cc1	.	.	i	?	21µM*	i
CCOC(=O)C1=C(C)N(CCCC(=O)O)C(=O)NC1c1ccc(Cl)cc1 (centres undefined)	-1%	-2%	i	0%	-4%	i
COC(=O)/C=C/c1cc(O)ccc1O	.	.	.	0.73µM*	1.2µM*	.
CCC12CC1(C(=O)OC)C(=O)N1CCc3c([nH]c4ccccc34)C12 (centres undefined)	3%	-1%	i	1%	-13%	i
O=C(COC(=O)Cn1cnc2ccccc21)Nc1ccc(OC(F)F)cc1	-2%	-3%	i	-4%	21%	i
CC(C)(C)c1cc[n+](C2=C([O-])c3ccccc3C(=O)/C2=N\S(=O)(=O)c2cccs2)cc1	13µM*	15µM*	i	2.3µM*	4.6µM*	16µM*
Cc1cc(S(=O)(=O)N2CCCCC2)ccc1OCC(=O)N1CCOCC1	-3%	-8%	i	-7%	0%	i
COc1ccc(N2C(=NC(C)=O)SC3CS(=O)(=O)CC32)cc1OC (centres undefined)	19%	12%	i	6%	7%	i
CCCCNC(=S)Nc1ccc(Cl)cc1	-3%	-4%	16µM*	?	23µM*	i
CCOC(=O)n1c(=O)[nH]c2ccc(Br)cc21	12%	18%	i	0%	18µM*	i
O=C(NC(=S)Nc1ccc(S(=O)(=O)N2CCCC2)cc1)c1cccs1	1%	0%	10µM*	?	?	i
CC(C)CC(=O)Nc1c2c(nn1-c1ccc(F)cc1)CS(=O)(=O)C2	1%	7%	i	31%	3%	i
CCOc1ccc(-c2nc3scc(-c4cccs4)c3c(=O)[nH]2)cc1	6%	5%	i	?	?	i
N#Cc1ccc(N2CCc3ccccc3C2)c([N+](=O)[O-])c1	1%	1%	?	-13%	23µM*	?
COc1ccc(C2c3cc(OC)c(OC)cc3CC(=O)N2c2ccc(C)c(F)c2)cc1 (centres undefined)	.	.	i	3.3µM*	3.7µM*	?
Cc1ccc(-n2nnnc2C2CCN(S(=O)(=O)c3ccc(OC(F)(F)F)cc3)CC2)cc1	.	.	.	-4%	-13%	.
c1ccc2c(c1)NCC1CCCN21 (centres undefined)	-8%	-10%	i	21µM*	16µM*	i
Cc1ccc(N=c2ssnc2Cl)cc1	?	?	i	5.8µM*	3.7µM*	?
CCc1ccc2oc(-c3ccc(C)c(NC(=O)COc4ccccc4Cl)c3)nc2c1	.	.	i	-9%	?	i
CC1(C)OC(=O)N(c2ccccc2)C12C=Cc1cc(Br)ccc1O2 (centres undefined)	-15%	-11%	?	?	?	i
O=C(Cc1ccc(Cl)cc1)Nc1ccccc1Sc1ccccc1	-6%	-13%	23µM*	?	?	?
CN1c2ccccc2C(C)(C)[C@]12C=Cc1cc(O)ccc1O2	18µM*	?	i	2.6µM*	7.3µM*	?
CN1/C(=C/c2cc[n+](C)c3ccccc23)C=Cc2ccccc21	5.8µM*	7.3µM*	i	0.46µM*	0.18µM*	6.5µM*
SMILES	HT1080 IDH1KD tx	HT1080NT lethal	KB-V1 cytotox	DT40 TDP1 CPT	DT40 TDP1 no CPT	KB-3-1 cytotox
CC(C)Cn1c2c(c(O)c(C(=O)Nc3ccc(F)cc3)c1=O)CCCC2	16%	13%	?	?	-26%	i
Cc1ccccc1-c1nc(CN2CCC(C(=O)N3CCN(c4ccccn4)CC3)CC2)c(C)o1	-1%	-11%	i	23µM*	?	?
COc1ccc(C2C(C(=O)Nc3cc(C)on3)c3ccccc3C(=O)N2C)cc1 (centres undefined)	12%	16%	i	?	5%	i
COc1ccc(Cc2c(-c3ccc(OC)c(OC)c3)nc3c(C)cc(Br)cn23)c(C)c1	?	?	i	1.2µM*	1.5µM*	i
Cc1cc(C)c(-c2csc(Cc3nc(-c4cc5ccccc5oc4=O)cs3)n2)cc1C	-9%	-3%	?	18µM*	15µM*	23µM*
Cc1ccc2c(c1)c1c(c(=O)n(-c3ccccc3)c(=O)n1CC(=O)NCCC1=CCCCC1)n2C	.	.	i	-27%	7%	i
COc1ccc(-c2c(C)nc3c(-c4ccsc4)cnn3c2N)cc1	0%	-1%	?	?	?	i
Cc1cc(F)ccc1-c1cc(C(=O)NCc2ccc(C(F)(F)F)cc2)[nH]n1	?	?	i	?	-26%	i
O=C(CSc1nc2ccc(Nc3nc(N4CCOCC4)nc(N4CCOCC4)n3)cc2s1)N1CCOCC1	-2%	-4%	i	21µM*	18µM*	i
COc1ccc2c(c1)c(C(=O)CN1CCOCC1)c(C)n2C	8%	9%	i	-1%	-22%	i
Cc1nnc(N=c2ssnc2Cl)o1	-3%	1%	i	1µM*	1µM*	?
O=S(=O)(c1ccc(N2CCN(S(=O)(=O)c3ccc4c(c3)OCCO4)CC2)nc1)N1CCCC1	-14%	-12%	8.2µM*	-1%	?	?
Cn1c(COc2ccccc2)nnc1SCc1cc(=O)[nH]c2ccccc12	3%	1%	i	?	?	i
CC(C)C1C(=O)N(Cc2cn(CCC3OCCO3)nn2)CCS(=O)(=O)N1Cc1ccc(-c2ccc(Cl)c(Cl)c2)cc1 (centres undefined)	18µM*	?	i	2.1µM*	0.92µM*	?
CCC(C)NS(=O)(=O)c1ccc(N2CCCCS2(=O)=O)cc1 (centres undefined)	.	.	i	?	?	i
Cc1ccc(-c2csc(C(O)(c3ccccc3)C(F)(F)F)n2)cc1C (centres undefined)	?	26µM*	i	?	16µM*	i
